Results taken from PubChem BioAssay.
Several values for one entry are separate records, joined by “and”; a condition that tells them apart may be missing. Identical values can stand only once.

Assay: viability loss with induced miR-34 in A549 – imaging, A549 dox-inducible miR-34, nuclei and caspase counts, primary screen (AID 1347080); also: test concentration not given here
Conditions: A549 miR-34 inducible, Hoechst nuclei count, 48 h; measured here: total cells with miR-34 induction; stronger effect = lower value

Compound	cell count
Nc1nc(N)c(N=O)c(OCC2CCCCC2)n1	8650 and 6730
CC(C)(C)c1nc(-c2cccc(NS(=O)(=O)c3c(F)cccc3F)c2F)c(-c2ccnc(N)n2)s1	8520
CCOc1cc(N2CCC(O)CC2)ccc1Nc1ncc2c(n1)N(C)c1ccccc1C(=O)N2C	6240
Cc1ccc(-n2[nH]c(C)c(N=Nc3cccc(-c4cccc(C(=O)O)c4)c3O)c2=O)cc1C	6690
CCc1nc(-c2cccc(C)c2)c(-c2ccnc(NC(=O)c3ccccc3)c2)s1	5690
Nc1ncnc2c1c(-c1cccc(OCc3ccccc3)c1)cn2C1CC(CN2CCC2)C1 (stereo not drawn)	2880
NC[C@@H]1O[C@H](O[C@H]2[C@@H](O)[C@H](O[C@@H]3[C@@H](O)[C@H](N)C[C@H](N)[C@H]3O[C@H]3O[C@H](CN)[C@@H](O)[C@H](O)[C@H]3N)O[C@@H]2CO)[C@H](N)[C@@H](O)[C@@H]1O	8260 and 10600
COc1ccc(-c2c(-c3ccc(O)cc3O)n[nH]c2C)cc1	7090
O=C(Nc1nc2ccccc2n1CCN1CCOCC1)c1cccc([N+](=O)[O-])c1	5540

Same assay, conditions: A549 miR-34 inducible, Hoechst nuclei count, 48 h; measured here: total cells without miR-34 induction

Compound	cell count
Nc1nc(N)c(N=O)c(OCC2CCCCC2)n1	8720 and 8160
CC(C)(C)c1nc(-c2cccc(NS(=O)(=O)c3c(F)cccc3F)c2F)c(-c2ccnc(N)n2)s1	8520
CCOc1cc(N2CCC(O)CC2)ccc1Nc1ncc2c(n1)N(C)c1ccccc1C(=O)N2C	7040
Cc1ccc(-n2[nH]c(C)c(N=Nc3cccc(-c4cccc(C(=O)O)c4)c3O)c2=O)cc1C	7330
CCc1nc(-c2cccc(C)c2)c(-c2ccnc(NC(=O)c3ccccc3)c2)s1	5840
Nc1ncnc2c1c(-c1cccc(OCc3ccccc3)c1)cn2C1CC(CN2CCC2)C1 (stereo not drawn)	2830
NC[C@@H]1O[C@H](O[C@H]2[C@@H](O)[C@H](O[C@@H]3[C@@H](O)[C@H](N)C[C@H](N)[C@H]3O[C@H]3O[C@H](CN)[C@@H](O)[C@H](O)[C@H]3N)O[C@@H]2CO)[C@H](N)[C@@H](O)[C@@H]1O	9270 and 11000
COc1ccc(-c2c(-c3ccc(O)cc3O)n[nH]c2C)cc1	7620
O=C(Nc1nc2ccccc2n1CCN1CCOCC1)c1cccc([N+](=O)[O-])c1	6700
